An excerpt weighted towards active compounds, which were near 3.2% of everything screened.
TbPYK inhibitor: qHTS of Trypanosoma Brucei Inhibitors; TbPYK enzyme, Kinase-Glo Plus ATP luminescence, 45 min; Potency, µM (highest dose often 76.8 µM), for inactives: at the top dose activity, negative = inhibition, actives largely listed as inhibitors; hit rate 0.12% among 410,000; further: nearly all actives have a fitted effect of over 50% in size
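Enzyme and substrate buffer are dispensed first and compound is pin-transferred. ADP at 130 uM final then starts the reaction, which runs 45 min at room temperature. Detection reagent is added for 10 min before luminescence is imaged.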
LmPK inh: qHTS Assay for Inhibitors of Leishmania Mexicana Pyruvate Kinase (LmPK) | hit rate 0.37% among 290,000 | Q27686 | Potency, µM (titrated, usually from 57.5 µM), inactives show at the highest dose activity change, negative = inhibition, most hits filed as inhibitors | AID 1721, 2009 | purified LmPK, Kinase-Glo ATP luminescence, 1 h
Target sequence (Q27686 whole entry, looked up): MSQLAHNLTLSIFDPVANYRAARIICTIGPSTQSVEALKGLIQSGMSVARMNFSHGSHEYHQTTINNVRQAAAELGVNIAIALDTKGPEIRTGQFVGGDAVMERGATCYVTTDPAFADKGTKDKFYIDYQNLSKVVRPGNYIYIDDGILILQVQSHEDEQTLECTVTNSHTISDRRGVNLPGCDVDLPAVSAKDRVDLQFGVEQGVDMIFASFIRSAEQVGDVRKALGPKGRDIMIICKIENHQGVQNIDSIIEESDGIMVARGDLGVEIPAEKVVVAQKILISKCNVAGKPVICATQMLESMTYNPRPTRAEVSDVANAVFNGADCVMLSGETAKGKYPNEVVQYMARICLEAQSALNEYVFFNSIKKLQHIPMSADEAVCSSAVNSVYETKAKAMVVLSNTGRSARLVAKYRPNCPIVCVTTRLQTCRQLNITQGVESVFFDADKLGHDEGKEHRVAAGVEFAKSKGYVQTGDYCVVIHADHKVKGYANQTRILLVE
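In 50 mM imidazole pH 7.2 with 7 mM MgCl2, LmPK (0.1 nM) turned over PEP (0.5 mM) and ADP (0.1 mM) for 1 h at room temperature. Luciferase read-out of ATP.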
RE007 growth inh: qHTS Assay for Inhibitors of the HIV-1 protein Vpr; S. pombe RE007 Vpr strain, BacTiter-Glo ATP luminescence, 24 h; Potency, µM (doses to about 92.2 µM), inactives show at the top dose activity change, negative = less growth, actives largely listed as inhibitors; hit rate 0.21% among 360,000; active means well fitted falling curve with a large enough effect; inconclusive means small, poorly fitted or top-dose-only effect; inactive means no such curve, though single readings can be large or run the other way; further: nearly all actives have a fitted effect of over 50% in size
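Fission yeast strain RE007, carrying one chromosomally integrated HIV-1 vpr copy, was seeded at OD 0.01 in PMG+AL medium with 23 nL pinned compound. After 24 h at 30 °C and 99% humidity, viability was read by BacTiter-Glo luminescence.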
AMA1-RON2 inh: qHTS for Inhibitors of AMA1-RON; Towards Development of Antimalarial Drug Lead: Primary Screen. AlphaScreen AMA1-biotinylated RON2 peptide binding. hit rate 0.2% among 360,000. Potency, µM (highest dose often 58.2 µM), for inactives: at the highest dose activity change, negative = inhibition, actives largely listed as inhibitors. AID 720542, 2013. Plasmodium falciparum AMA1 (3D7) - RON2 peptide interaction;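 further: 0% = vehicle wells and -100% = peptide control; nearly all actives have a fitted effect of over 45% in size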
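AMA1 (3D7) with his tag at 25 nM final met compounds first, then biotinylated RON2 peptide at 25 nM; detection used donor plus acceptor beads, 10 µg/mL apiece, read by AlphaScreen after 30 min at room temperature.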
Sm TGR inh: qHTS Assay for the Inhibitors of Schistosoma Mansoni Peroxiredoxins | AID 485364, 2010 | hit rate 3% among 360,000 | purified TGR, DTNB reduction, TNB absorbance 405 nm | Schistosoma mansoni thioredoxin glutathione reductase (TGR), Q962Y6 | Potency, µM (doses to about 114 µM), for inactives: at the highest dose activity change, negative = inhibition, most hits filed as inhibitors; further: nearly all actives have a fitted effect of over 60% in size
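First, TGR (20 nM dispensed) and NADPH were mixed with compound. Second, a 15 min room-temperature incubation followed. Third, further NADPH and then DTNB were added to start the reaction. Finally, TNB absorbance was monitored kinetically.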
* marks the source's active call; other numbers are inactive results; ? = inconclusive; · = no result given; [ ] = another dose, or the depositor's remark. Unless noted, the call rests on the fitted dose curve; in most records, active means well fitted curve in the direction sought with a large enough effect; inconclusive means small, poorly fitted or top-dose-only effect, or another doubt; inactive means no such curve, though single readings can be large; an effect the other way counts as inactive or inconclusive. Unless noted, on the % scale 0 is the no-effect control and ±100 the full control effect; potency means the concentration at half of the fitted maximal effect.

SMILES	TbPYK inhibitor	LmPK inh	RE007 growth inh	AMA1-RON2 inh	Sm TGR inh
Cc1ccnc(NC(c2ccsc2)c2ccc3ccc(C)nc3c2O)c1 (centres undefined)	1%	2%	-12%	31%	·
Cc1cc(CC(=O)O)c(C)n1-c1ccc(Cl)cc1	0%	·	·	·	·
Cc1[nH]c2ccccc2c1Cc1n[nH]c(=S)n1C	?	-1%	-8%	-26%	-9%
Cc1ccc(CNC(=O)c2cc(-c3ccc(C)cc3)nc3n[nH]c(-c4cccc([N+](=O)[O-])c4)c23)cc1	13%	·	·	·	2%
COc1ccc(S(=O)(=O)NCCc2sc(C)nc2C)cc1F	3%	·	·	·	0%
COC(=O)c1cccc(S(=O)(=O)N(Cc2ccco2)Cc2cc3cc(OC)ccc3[nH]c2=O)c1	-15%	2%	-2%	-10%	28µM*
COc1ccc(NC(=O)/C(Cl)=C(/Cl)S(=O)Cc2ccccc2)cn1 (centres undefined)	-5%	2%	45µM*	1%	0.32µM*
O=C(COc1ccccc1)N/N=C/c1sc(=O)n(Cc2cccc(C(=O)O)c2)c1Cl	-11%	1%	6%	0%	35µM*
Cn1c(/N=C/c2c(O)ccc3ccccc23)nc2ccccc21	-6%	-20%	-10%	-5%	10µM*
NC(Cc1ccc(Oc2cc(I)c(O)c(I)c2)c(I)c1)C(=O)O (centres undefined)	-4%	·	·	·	·
Cc1ccc(N=Nc2c(O)ccc3n[nH]nc23)cc1	-22%	?	?	44%	32µM*
CCN(CC)c1ccc(NC2CC(=O)N(CCc3ccc(OC)cc3)C2=O)cc1 (centres undefined)	-24%	3%	-16%	-20%	10µM*
O=C(Cn1nc(-c2cccc(Cl)c2)ccc1=O)Nc1ccccc1Br	-1%	-5%	-19%	4%	3%[57.1 µM]
CCN1CCN(C(c2ccc(OC)cc2)c2c(O)cc(C)n(Cc3ccco3)c2=O)CC1 (centres undefined)	-17%	·	·	·	5.6µM*
Cn1cccc1Cc1nnc(SCC(=O)N2CCCCCC2)n1-c1ccc(F)cc1	-3%	12%	-9%	12%	?
O=C(NCC(=O)N(c1ccc(Cl)cc1)C(C(=O)NC1CCCC1)c1ccncc1)c1ccco1 (centres undefined)	-2%	-2%	-4%	3%	9%
COc1ccc(OC)c(C2CC(=O)N3CN(c4cccc(Cl)c4C)CSC3=C2C#N)c1 (centres undefined)	3.5µM*	-2%	1%	1%	10µM*
CCOC(=O)c1c(C)c(C(=O)NCCc2ccc(OC)cc2)c(C)n1CC	-5%	·	·	·	22µM*
COc1cc(CNC(=O)c2cnc3c(-c4cccc(C)c4)c(C)nn3c2C)cc(OC)c1OC	1%	·	·	·	-2%
CC(Sc1nnc(-c2ccco2)o1)C(=O)NCCC1=CCCCC1 (centres undefined)	-16%	-2%	4%	-9%	45µM*
CC1=NN(c2ccccc2)C(=O)/C1=C\c1ccc(Oc2ccc([N+](=O)[O-])cc2[N+](=O)[O-])cc1	-3%	3%	-20%	-8%	13µM*
CCc1oc(C(=O)OC)cc1CSC(=N)N	-3%	5%	-12%	1%	20µM*
O=S(=O)(NC(=S)NC1CCCCC1)c1ccc(Br)cc1	-6%	0%	?	71%	22µM*
O=C(Nc1ccc(CN2CCOCC2)cc1)c1ccc(-c2ccc(Cl)cc2Cl)o1	2%	-2%	11%	-26%	50µM*
O=C(O)c1ccc(/C=N/NC(=O)C(O)(c2ccccc2)c2ccccc2)cc1	-5%	4%	10%	8%	2%
SMILES	TbPYK inhibitor	LmPK inh	RE007 growth inh	AMA1-RON2 inh	Sm TGR inh
Cn1c(O)c(N=Nc2ccccc2)c2ccccc21	-24%	6%	-6%	11%	45µM*
O=C1CCCC(=O)C1C1c2ccccc2CCN1C(=O)CCl (centres undefined)	-5%	-7%	20%	-20%	45µM*
CCOC(=O)C1CCCN(C(=O)c2ccc(CS(=O)(=O)c3ccc(C)cc3)o2)C1 (centres undefined)	-5%	9%	-9%	0%	20µM*
O=C(c1cc2ccccc2o1)N(Cc1ccco1)Cc1cccs1	3%	·	-8%	-14%	32µM*
COc1ccc(CC(=O)N(Cc2ccccc2)c2cccc(C)c2)cc1OC	0%	6%	-13%	-4%	5%
c1ccc(Cn2cnc3ccccc32)cc1	3%	2%	12%	1%	1%
CC(=O)Oc1ccc(OC(C)=O)c(SCCCCCCl)c1	-7%	11µM*	-23%	-2%	-1%
O=C(NCc1ccccc1)C1=C[C@@H](C2CC2)C[C@@H](OCCCCO)O1	-5%	0%	-16%	15%	-15%
CCN(CC)S(=O)(=O)c1cc(C)ccc1NC(=S)Nc1cccnc1	-3%	1%	1%	15%	22µM*
CC(=O)c1ccc(NC(=O)CSc2ccc(-c3ccco3)nn2)cc1	-11%	1%	1%	-1%	22µM*
CCN(CC)C(=O)c1cc(-c2ccc(Cl)cc2)on1	-6%	·	·	·	-7%
CCOc1ccc(-c2cc3nc(C4CCN(C(=O)OC(C)(C)C)CC4)c(C(=O)Nc4ccc(C)cc4C)cn3n2)cc1	-17%	·	·	·	0%
Cc1cccc(-c2nc3c(cnn3-c3ccccc3)c(=O)n2-c2cccc(Cl)c2)c1	1%	·	·	·	3%
CC(C)N1C(=O)/C(=C/C=C/c2ccco2)C(=O)N(Cc2ccco2)C1=O	-7%	9%	-18%	?	3.5µM*
O=c1[nH]c2ccc(NCc3ccc(-c4ccc(F)cc4)o3)cc2[nH]1	-4%	·	·	·	-3%
CSc1cccc(NC(=S)N2CCC(N(C)C3CCCCC3)CC2)c1	-3%	-2%	-8%	-2%	45µM*
COc1ccc(OC)c(S(=O)(=O)NCC(c2ccco2)S(=O)(=O)c2ccccc2)c1 (centres undefined)	-1%	·	-21%	2%	0.32µM*
COc1ccc2cc1Oc1ccc(cc1)C[C@H]1c3c(cc(OC)c4c3Oc3c(ccc5c3[C@H](C2)N(C)CC5)O4)CCN1C	-3%	·	-4%	-25%	·
CCN(CC)c1ccc(C=C2C(=O)N(C)C(=S)N(C)C2=O)o1	-10%	-9%	-19%	-2%	45µM*
CC(C)OC(=O)c1nn2c(C(F)(F)F)cc(-c3ccc(Br)o3)nc2c1Br	-5%	-1%	-9%	-2%	20µM*
Cc1ccn2cc(-c3cc4ccccc4oc3=O)nc2c1	-18%	14µM*	-11%	10%	?
Cc1nc(Oc2ccccc2C)c2oc3ccccc3c2n1	-9%	·	·	·	?
Cc1cccc(CCNC(=O)c2ccc3c(c2)nc2n3CCCCC2)c1	0%	·	·	·	-5%
CC(C)NS(=O)(=O)c1cc(F)ccc1CN1C(=O)c2cccnc2C1=O	0%	1%	7%	0%	2%
O=C1CC(SC2=NCCS2)C(=O)N1c1ccc(Br)cc1 (centres undefined)	7%	0%	0%	-1%	56µM*
COc1ccc(C(C)=O)cc1COC(=O)CNC(=O)c1ccc(F)cc1	1%	0%	-17%	-1%	?
